Only some compounds are listed: those with a hit (about 11% of all), similar ones and a draw of the others.
L3MBTL1 inh: qHTS Assay for the Inhibitors of L3MBTL1 | Lethal(3)malignant brain tumor-like protein 1 (Homo sapiens), Q9Y468 | AlphaScreen L3MBTL1–H3K9me1 peptide binding | Potency, µM (top dose mostly 57.1 µM), for the others: top-dose activity, negative = inhibition, actives largely listed as inhibitors | 0.66% of 230,000 active | AID 485360, 2010; further: potency means the concentration at half of the fitted maximal effect; on the % scale 0 is the no-effect control and ±100 the full control effect; nearly all actives have a fitted effect of over 60% in size
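First, the protein-peptide complex forms for 30 min at room temperature (L3MBTL1 50 nM, biotinylated H3K9me1 peptide 75 nM). Next, compounds are pin-transferred and incubated 30 min. Finally, AlphaScreen beads are added and read after 30 min.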
JMJD2A Tudor: qHTS Assay for Inhibitors of JMJD2A-Tudor Domain; Lysine-specific demethylase 4A (Homo sapiens), O75164; AlphaScreen JMJD2A-Tudor / H3K4me3 peptide binding; Potency, µM (doses to about 114 µM), for inactives: top-dose activity change, negative = inhibition, most hits filed as inhibitors; 4.4% of 390,000 active; AID 504339, 2011; further: potency means the concentration at half of the fitted maximal effect; on the % scale 0 is the no-effect control and ±100 the full control effect; nearly all actives have a fitted effect of over 50% in size
HP1b chromo inh: HTS for Inhibitors of HP1-beta Chromodomain Interactions with Methylated Histone Tails. AlphaScreen HP1-beta / biotin-H3K9me3 peptide binding. AID 540317, 2011. Potency, µM (doses to about 114 µM), without a hit: at the highest dose activity change, negative = inhibition, actives largely listed as inhibitors. 0.56% of 390,000 active. Chromobox protein homolog 1 (Homo sapiens), P83916; further: potency means the concentration at half of the fitted maximal effect; nearly all actives have a fitted effect of over 70% in size
Target sequence (P83916 whole entry, looked up): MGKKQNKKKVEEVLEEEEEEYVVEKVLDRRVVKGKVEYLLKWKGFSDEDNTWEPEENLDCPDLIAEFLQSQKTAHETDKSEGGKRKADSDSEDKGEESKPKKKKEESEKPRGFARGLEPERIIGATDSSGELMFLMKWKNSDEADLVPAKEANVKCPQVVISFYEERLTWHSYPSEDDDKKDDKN
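AlphaScreen: HP1-beta (50 nM) preformed 30 min with biotin-H3(1-18)K9me3 peptide (50 nM) in PBS pH 7.4, 0.01% Tween-20. Compound added for 30 min at RT, then streptavidin donor/nickel chelate acceptor beads (10 ug/mL) for 30 min.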
G9a inh: qHTS Assay for Inhibitors of Histone Lysine Methyltransferase G9a. 8.8% of 350,000 active. G9a H3K9 monomethylation, AlphaScreen, 2 h. Histone-lysine N-methyltransferase EHMT2 (Homo sapiens), Q96KQ7. Potency, µM (top dose mostly 102 µM), for inactives: at the top dose activity, negative = inhibition, most hits filed as inhibitors. AID 504332, 2011; further: potency means the concentration at half of the fitted maximal effect; on the % scale 0 is the no-effect control and ±100 the full control effect; nearly all actives have a fitted effect of over 75% in size
Target sequence (Q96KQ7 913-1193 limits assumed): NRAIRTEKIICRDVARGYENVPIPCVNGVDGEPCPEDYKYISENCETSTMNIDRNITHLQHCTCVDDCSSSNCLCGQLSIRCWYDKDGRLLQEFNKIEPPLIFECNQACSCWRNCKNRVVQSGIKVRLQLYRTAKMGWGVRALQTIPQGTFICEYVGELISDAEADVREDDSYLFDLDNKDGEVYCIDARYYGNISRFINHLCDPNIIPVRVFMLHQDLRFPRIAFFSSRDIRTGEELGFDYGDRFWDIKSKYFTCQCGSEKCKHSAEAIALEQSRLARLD
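Signal arises when biotinylated H3K9 peptide, once monomethylated, bridges streptavidin donor and antibody-captured acceptor beads. Enzyme at 20 nM was preincubated 15 min with test compounds; peptide 500 nM and SAM 20 uM then reacted for 2 h.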
BAZ2B inh: qHTS Assay for Inhibitors of BAZ2B; Potency, µM (series often up to 114 µM), without a hit: top-dose activity change, negative = inhibition, usual class: inhibitors; 4.4% of 360,000 active; AID 504333, 2011; Bromodomain adjacent to zinc finger domain protein 2B (Homo sapiens), Q9UIF8; AlphaScreen BAZ2B-H3K14Ac peptide displacement; further: potency means the concentration at half of the fitted maximal effect; on the % scale 0 is the no-effect control and ±100 the full control effect; nearly all actives have a fitted effect of over 60% in size
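Complex of BAZ2B and biotin-H3K14Ac (50 nM apiece) forms over 30 min at RT, then faces library compounds up to 110 uM for another 30 min; AlphaScreen beads added, 20 min dark incubation, luminescence read.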
PI5P4Ka inh: qHTS for Inhibitors of phosphatidylinositol 5-phosphate 4-kinase (PI5P4K); Phosphatidylinositol 5-phosphate 4-kinase type-2 alpha (Homo sapiens), P48426; PI5P4Kalpha enzyme, ADP-Glo luminescence, 60 min; active compounds read low; max response, %; 1.2% of 330,000 active; active means max response of -50% or lower; inconclusive means between -30% and -50%; inactive means -30% or higher; further: value at the top dose of about 77 µM; on the % scale 0 is the no-effect control and ±100 the full control effect
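ADP-Glo luminescence end-point read after a 60 min room-temperature kinase reaction of PI5P4Kalpha plus substrate, initiated with ATP at 5 microM final. Buffer: 0.038 M HEPES pH 7.4, EGTA, 0.1% CHAPS, 5% DMSO.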
The depositor's hits bear a star; ? = inconclusive; . = not tested or not shown; [ ] = dose if it differs, or a comment. Unless noted, the call rests on the fitted dose curve; in most records, active means well fitted inhibition curve with a large enough effect; inconclusive means small, poorly fitted or top-dose-only effect; inactive means no such curve, though single readings can be large or run the other way.

SMILES	L3MBTL1 inh	JMJD2A Tudor	HP1b chromo inh	G9a inh	BAZ2B inh	PI5P4Ka inh
Cc1ccc2nc(-c3ccccc3)c(Cc3ccccc3C(F)(F)F)n2c1	.	.	.	.	.	1
COc1ccc(CCN2C(=O)/C(=C\c3ccco3)SC2=S)cc1OC	18µM*	-30%	-22%	45µM*	8.9µM*	-2
C=CCOc1ccc(C(c2c(C(=O)O)[nH]c3ccccc23)c2c(C(=O)O)[nH]c3ccccc23)cc1	.	79µM*	71µM*	35µM*	50µM*	?
CCCCCCC1(C)NC(=S)N(c2ccccc2)N1 (configuration not stated)	.	?	?	14µM*	.	-24
CN1CCN(c2ccc([N+](=O)[O-])cc2C(=O)N2CCCCC2)CC1	6%	-3%	14%	-11%[59 µM]	8%	-2
CCOC(=O)c1ccc(NC(=O)N2CCN(c3ccccc3OC)CC2)cc1	-9%	79µM*	-6%	0%	-28%	1
CCCCn1c(N)c(N(CC(C)C)C(=O)CSC(C)C(=O)Nc2cc(C)on2)c(=O)[nH]c1=O (configuration not stated)	6%	-8%	40%	56µM*	10%	0
COc1ccccc1NC(=O)CSc1nnc(COc2ccc(Cl)cc2)n1Cc1ccco1	-14%	?	4%	?	?	-11
CN1CCN(C2=C(Cl)C(=O)N(C3CCCCC3)C2=O)CC1	-11%	-18%	36%	40µM*	1%	.
COc1cc(NS(=O)(=O)c2ccc3c(c2)CC(C)N3C(=O)C2CCC2)cc(OC)c1OC (configuration not stated)	.	-25%	14%	-3%[59 µM]	-16%	.
Cc1ccc(S(=O)(=O)c2nc(-c3ccccc3)oc2SCC(=O)NCC2CCCO2)cc1 (configuration not stated)	.	-31%	-2%	45µM*	-3%	3
O=C(Nc1cccnc1)c1cccc(NC(=O)c2ccco2)c1	-5%	-1%	26%	40µM*	5%	-8
Cc1cccc(N2CCN(S(=O)(=O)c3cccc4nonc34)CC2C)c1 (configuration not stated)	.	?	-21%	35µM*	.	9
CCOC(=O)c1ccc(NC(=S)NC(=O)c2cncc(Br)c2)cc1	.	-1%	24%	?	-3%	-1
CCN1CCN(Cc2ccc(NC(=O)c3ccc(C)c(NC(=O)c4c[nH]c5cc(C(F)(F)F)ccc5c4=O)c3)cc2C(F)(F)F)CC1	.	-22%	5%	?	?	-67*
CCc1ccc(Sc2cc(C(=O)NCc3ccccc3OC)c3ccccc3n2)cc1	.	-8%	39%	15%[59 µM]	9%	.
CCOc1ccc(CC(=NCCc2ccccc2)C2=C(O)CC(C)(C)CC2=O)cc1OCC	-23%	-13%	34%	71µM*	-4%	-4
COc1cc(OC)cc(-c2nc3ccccc3c(=O)n2OC(=O)c2ccccc2C)c1	1%	-11%	22%	2%	-38%	0
c1nnc(NC2=NCCCCC2)s1	10%	-9%	5%	-9%[59 µM]	-1%	.
CC(=O)c1ccc(N2CCN(S(=O)(=O)c3ccc(-c4cc(C(F)(F)F)on4)s3)CC2)cc1	.	-9%	51%	6%[59 µM]	9%	.
N#Cc1nc(Nc2cccc(C(F)(F)F)c2)nc(NC2CCCC2)n1	.	-24%	.	.	.	.
Cn1cccc1CC(=O)N/N=C/c1ccc(Cl)c([N+](=O)[O-])c1	.	-29%	5%	50µM*	40µM*	-12
CCc1ccccc1OC[C@@H](O)CN[C@H]1CCCc2ccccc21	7%	40µM*	9%	4µM*	?	21
Cc1c(C(=O)N(C)C)sc2c1c(=O)n(-c1ccc(Cl)c(Cl)c1)c(=O)n2CC(=O)N1CCCCC1C (configuration not stated)	.	-22%	-3%	2%[59 µM]	-11%	.
COC(=O)N1C(=O)[C@](CC(C)C)(c2ccccc2)N1C(=O)OC	1%	-1%	69%	79µM*	-3%	-2
SMILES	L3MBTL1 inh	JMJD2A Tudor	HP1b chromo inh	G9a inh	BAZ2B inh	PI5P4Ka inh
COc1ccc(F)cc1S(=O)(=O)NCCc1sc2nc(-c3ccc(F)cc3)nn2c1C	.	-16%	14%	-2%[59 µM]	-14%	.
Cc1cccc(OCC(=O)NCC(=O)N=Nc2c(O)[nH]c3ccc([N+](=O)[O-])cc23)c1	.	-23%	18%	?	?	?
CCCc1cnc2c(c1SCc1ccc(C(F)(F)F)cc1)c(=O)n(C)c(=O)n2C	.	-6%	50%	?	6%	.
CCNC(=O)c1cnc2c(-c3ccccc3)c(C)nn2c1C	.	-10%	73%	7%[59 µM]	-9%	.
CCOc1ccc(NC(=O)Cn2c(=O)c(CNc3ccc(CC)cc3)cc3cc4c(cc32)OCO4)cc1	.	-1%	47%	1%[59 µM]	-12%	.
O=C1NC(=O)/C(=C/c2ccc(N3CCOCC3)o2)N1	16%	-10%	15%	.	-3%	-7
CCc1c(O)cc(=O)n(-c2ccccc2)c1-c1ccccc1	-9%	-40%	-6%	?	56µM*	?
O=C(O)CN1C(=O)/C(=C\c2cccc(OC(=O)c3ccco3)c2)SC1=S	.	-24%	-6%	1%	-9%	5
Cc1ccc2c(c1)NC(=O)c1cccc([N+](=O)[O-])c1CO2	-9%	.	.	50µM*	-10%	.
O=C(CSc1nc2ccccc2[nH]1)N1CCCCC1	.	-1%	22%	-34%[12.7 µM]	-5%	.
CC(C)(C)N=C1C([N+](=O)[O-])=CC=C2C1=NC1(CCCCC1)N2O	?	6.3µM*	25µM*	3.5µM*	5.6µM*	-1
CCOc1cc(-c2sc(Nc3ccc(CC)cc3)n[n+]2-c2ccccc2)ccc1OC	-2%	?	-12%	-11%[2.33 µM]	?	-26
CC(=O)c1sc(NC(=O)C2CC(=O)N(Cc3ccccc3)C2)nc1-c1ccccc1 (configuration not stated)	-2%	-33%	-8%	56µM*	-6%	-2
COc1ccccc1-c1oc2ccccc2c1C#CC1(O)CCCCC1	5%	-1%	47%	.	.	14
CCOc1cc(S(=O)(=O)n2ccnc2)ccc1Cl	8%[11.4 µM]	6%	6%	?	79µM*	1
